# About 83,000 compounds went through this panel and 20% of them were active in at least one assay; those are over-represented in the sample as a whole.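 Cell lines were cultured in 96-well plates, exposed to a single compound concentration, and assessed for percent growth 48 hours later.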 A number with no mark means an inactive call. The source made the active and inactive calls. How the source made its calls: active means growth percent below 10; inactive means the rest.
# Tested on: IGROV1 ovarian
# Test: NCI-60 one-dose screen, 48 h (100 = growth as untreated, 0 = no growth, -100 = all killed)
# Conditions: 10 µM unless noted
row,Structure (SMILES),growth [%]
1,CCCCN1CCN(c2ccc3nc(-c4ccc5nc(-c6ccc(OCC)c(OCC)c6)[nH]c5c4)[nH]c3c2)CC1,15.1
2,COc1ccc(C2CC(c3ccccc3)=NN2c2nc(C)c(C(C)=O)s2)cc1 (configuration not stated),103
3,O=C(/C=C/C12c3ccccc3C(c3ccccc31)C1C(=O)NC(=O)C12)c1ccccc1 (configuration not stated),19.8

# Tested on: OVCAR-3 ovarian
# Test: as above
# Conditions: 10 µM unless noted
row,Structure (SMILES),growth
1,COc1cc2c(c(OC)c1OC)C(=O)/C(=C/c1cc(C)c(O)c(C)c1)S2,8.16% (active)
2,COc1cc(CNC(=O)/C=C/C=C/c2ccc3c(c2)OCO3)ccc1OCc1cn(-c2ccc(Cl)c(Cl)c2)nn1,-62.8% (active)
3,COc1ccccc1C(=O)NC(=S)Nc1ccc(-c2nc3ccccc3[nH]2)cc1,-36% (active)
4,O=C(/C=C/C12c3ccccc3C(c3ccccc31)C1C(=O)N(c3ccccc3)C(=O)C12)c1ccc(Cl)cc1 (configuration not stated),-53.9% (active)
5,COc1cc(NC(=O)c2cccc(-c3cc(=O)c4c(O)c(OC)c(OC)cc4o3)c2)cc(OC)c1OC,23.8%
6,Nc1c(C(=O)c2ccc(Cl)s2)sc2nc3c(cc12)CCCC3,106%
7,N#Cc1c(-c2ccccc2)nc(SCC2CO2)nc1N1CCOCC1 (configuration not stated),61.7%
8,CCCCN(CCCC)CCCn1c(=O)c2sc3ncccc3c2n2nnc(-c3ccccc3)c12,120%
9,CC1(C)CC(=O)c2c(ccc(C(=O)C[C@H](N)CO)c2N)O1,7.02% (active)
10,COc1ccc(NC(=O)c2cccc(-c3cc(=O)c4c(O)c(OC)c(OC)cc4o3)c2)cc1,50.6%
11,CCn1c(Sc2nnc(NC(C)=O)s2)nc2c1c(=O)n(C)c(=O)n2C,93.1%
12,COc1cc(NC(=O)c2cccc(-c3cc(=O)c4c(OC)c(OC)c(OC)cc4o3)c2)cc(OC)c1OC,40.8%
13,CN(C)CN1CCN(c2ccc3nc(-c4ccc5nc(-c6ccc(C(F)(F)F)cc6)[nH]c5c4)[nH]c3c2)CC1,89.7%
14,COc1ccc(C2CC(c3ccc4ccccc4c3)=NN2c2nc(O)c(C3=c4cc(Cl)ccc4=NC3=O)s2)cc1 (configuration not stated),-83.1% (active)
15,NS(=O)(=O)c1cnccc1-n1ccc(=O)c(S(N)(=O)=O)c1,93.3%
16,O=C(/C=C/C12c3ccccc3C(c3ccccc31)C1C(=O)N(c3ccc(Cl)cc3)C(=O)C12)c1ccccn1 (configuration not stated),-71.6% (active)
17,O=C1CC(c2ccc3c(c2)OCO3)Nc2cc3c(cc21)OCO3 (configuration not stated),-5.26% (active)
18,C=CCOc1cccc(/C=C2\SC(=Nc3ccc(O)cc3)NC2=O)c1,6.17% (active)
19,Cc1cc(-c2ccc(N(C)C)cc2)c2sc(=O)[nH]c2n1,68.9%
20,O=C1NC(=S)S/C1=C\N1N=C(c2ccc(Cl)cc2)CC1c1ccc(F)cc1 (configuration not stated),86.4%

row,Structure (SMILES),growth
1,COc1ccccc1NC(=O)Nc1ccc(-c2nc3ccccc3o2)cc1,109%
2,O=C(c1ccccc1)c1ccc(N2C(=O)C3C4c5ccccc5C(/C=C/C(=O)c5ccccn5)(c5ccccc54)C3C2=O)cc1 (configuration not stated),-54.1% (active)
3,Cc1ccc2c(n1)C(=O)C(Oc1ccc(F)cc1)=CC2=O,73.2%
4,COc1cc2ccccc2cc1C(=O)NC(=S)Nc1ccc(-c2nc3ccccc3[nH]2)cc1,55%
5,COc1cc2c(O)n(CCCn3ccnc3)c3c4cnc5cccc(c(=O)c3c2cc1OC)c54,44.7%
6,Cc1nn(-c2ccccc2)c2c1C(c1ccc([N+](=O)[O-])cc1)C(C#N)=C(N)O2 (configuration not stated),122%
7,Cc1ccc(S(=O)(=O)N(CC[C@@H]2C[C@H]2c2cc3ccccc3o2)C(=O)NC2CCCCC2)cc1,104%
8,N#Cc1c(NC(=O)c2ccc(Br)cc2)sc2c1CCCC2,16.8%
9,COc1cc(C(=O)Nc2cc(O)c(CC=C(C)C)c(O)c2)cc2c1O[C@]1(C)CC[C@@H](O)C(C)(C)[C@H]1C2,27.7%
10,COc1cc(-c2cccc([N+](=O)[O-])c2)c(-c2nc(-c3ccccc3)c(-c3ccccc3)n2C2CC2)cc1OC,66.5%
11,O=c1[nH]c(NCc2nnnn2-c2ccc(Br)cc2)nc2sc3c(c12)CCCC3,97.8%
12,CN(C)CCOC(=O)Nc1ccc(Cl)cc1,106%
13,O=C(NC(=S)Nc1ccc(-c2nc3ccccc3[nH]2)cc1)c1ccc2ccccc2c1,-45.2% (active)
14,Cc1ccc(NC(=O)C(Cl)Cl)cc1,112%
15,CCCCN1CCN(c2ccc3nc(-c4ccc5nc(-c6cc(OC)c(OC)c(OC)c6)[nH]c5c4)[nH]c3c2)CC1,67%
16,CCCCCCCCn1cc(C2=C(c3coc4ccc(OC)cc34)C(=O)NC2=O)c2ccccc21,107%
17,CCCCN1CCN(c2ccc3nc(-c4ccc5nc(-c6ccc(OCC)c(OCC)c6)[nH]c5c4)[nH]c3c2)CC1,-87.3% (active)
18,COc1ccc(C2CC(c3ccccc3)=NN2c2nc(C)c(C(C)=O)s2)cc1 (configuration not stated),98.5%
19,O=C(/C=C/C12c3ccccc3C(c3ccccc31)C1C(=O)NC(=O)C12)c1ccccc1 (configuration not stated),2.7% (active)

# Reference: PubChem BioAssay (NCI)
